Source: PubChem BioAssay AID1778 (Sanford-Burnham Center for Chemical Genomics, 2009)
Out of some 290,000 compounds screened, about 260 (0.09%) were called active. The list comes from a sample in which actives are over-represented; it also holds similar structures and randomly drawn compounds. Potency and affinity values are given separately. Unmarked numbers belong to inactive results. Rule as the data show it: active = inhibition above about 50%; inactive = the rest.

These molecules were tested against Kappa-type opioid receptor (Homo sapiens) (UniProt P41145) (assay: KOR antagonists, beta-arrestin recruitment, cell-based, luminescence, uHTS (AID 1778)). Details: antagonist mode, hits give high values; at 10 µM unless noted.
Chain of Kappa-type opioid receptor (Homo sapiens) (P41145 whole entry, looked up): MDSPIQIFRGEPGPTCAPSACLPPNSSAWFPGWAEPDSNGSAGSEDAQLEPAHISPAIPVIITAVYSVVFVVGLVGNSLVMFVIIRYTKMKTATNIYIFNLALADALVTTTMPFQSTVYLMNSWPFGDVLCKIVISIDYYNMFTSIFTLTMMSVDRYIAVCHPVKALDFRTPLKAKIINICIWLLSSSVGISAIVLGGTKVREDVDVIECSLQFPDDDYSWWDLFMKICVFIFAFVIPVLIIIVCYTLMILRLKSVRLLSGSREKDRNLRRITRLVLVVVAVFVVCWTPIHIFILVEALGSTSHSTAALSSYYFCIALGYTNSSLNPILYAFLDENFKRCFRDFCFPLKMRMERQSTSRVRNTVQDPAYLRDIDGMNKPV

Row | SMILES | inhibition
1 | O=C(N/N=C/c1ccc2ncccc2c1)c1cc(-c2cccs2)nc2ccccc12 | 28.4%
2 | CN(C)CC(CCC(CN(C)C)C(=O)c1ccccc1)C(=O)c1ccccc1 (stereo not given) | 83.9% (active)
3 | FC(F)(F)c1cnc(N2CCCN(C(=S)Nc3ccccc3)CC2)c(Cl)c1 | -20.9%
4 | CC(/C=N/n1c(-c2ccc(Cl)cc2)n[nH]c1=S)=C\c1ccco1 | -13.3%
5 | Cc1nc(Cl)c(C(=O)NCc2ccccc2)c(C)c1[N+](=O)[O-] | 13.7%
6 | O=[N+]([O-])c1ccc2nc(-c3ccccc3)cc(-c3ccccc3)c2c1 | 14.3%
7 | O=C(Nc1cccc([N+](=O)[O-])c1)c1ccccc1 | 2.6%
8 | Oc1c(Cl)cc(CN2CCCCC2)c2cccnc12 | -1.6%
9 | Cc1ccn2c(CNCCCn3cccn3)c(C(=O)N3CCCCCC3)nc2c1 | 13.8% [at 20 µM]
10 | O=C(Nc1ccc(N2CCOCC2)c([N+](=O)[O-])c1)c1ccco1 | 11.4%
11 | O=C(NC1CC2CCCC(C1)N2Cc1ccccc1)c1cccc(Cl)c1 (stereo not given) | 13.7% [at 20 µM]
12 | O=C(NCc1ccco1)C(=O)c1cn(CC(=O)N2CCCC2)c2ccccc12 | -7.4%
13 | O=C(O)CC1(CC(=O)Nc2ccc(C(F)(F)F)cc2)CCCC1 | -5.5%
14 | COC(=O)c1sccc1S(=O)(=O)Nc1ccc(Cl)cc1 | 23.4%
15 | Cc1ccc(NC(=O)CCCCCN2C(=O)[C@@H]3Cc4ccccc4CN3C2=O)c(C)c1 | 26.6%
16 | Cc1ccnc(NC(=O)c2sc3cc(Cl)ccc3c2Cl)c1 | 9.3%
17 | O=C(/C=C/c1cccnc1)/C=C/c1cccnc1 | 57.9% (active)
18 | Cc1ccccc1CN(C)C(=O)CNC(=O)c1ccc2ccccc2c1 | -14.6%
19 | CCc1cc2c(=O)[nH]c(-c3ccncc3)nc2s1 | -17.3%
20 | COc1cc(/C=C2/N=C(C3CCCCC3)OC2=O)cc(OC)c1OC | -1.6%

Row | SMILES | inhibition
21 | Cn1c(=O)n(CCN2CCOCC2)c(=O)c2c1nc1n2CCCN1c1ccccc1 | 51.1% (active)
22 | Cc1ccc2nc(-c3ccccn3)[nH]c2c1 | -33.9% [at 20 µM]
23 | Cc1ccc(S(=O)(=O)Nc2ccnc3ccccc23)cc1 | 6.9%
24 | O=[N+]([O-])c1ccc(Sc2cccc[n+]2[O-])c2nonc12 | 93% (active)
25 | Cc1ccc(C)n1-n1c(C)nc2scc(-c3ccccc3)c2c1=O | -3.4%
26 | COc1cc(-c2nc3ccccn3c2/N=C/c2cccc(F)c2)ccc1O | -3.3%
27 | Cc1cc(=S)nc(-c2ccccn2)[nH]1 | -17.8%
28 | Cc1cn(-c2cc(C(=O)Nc3ccc(C)c(NC(=O)N4CCNC4=O)c3)cc(C(F)(F)F)c2)cn1 | -20%
29 | Cc1ccc(NC(=O)c2nc(S(=O)(=O)Cc3ccccc3)ncc2Cl)cc1 | 14%
30 | O=C(Sc1cccc2cccnc12)c1ccc(F)cc1 | 73.6% (active)
31 | Cc1ccc(S(=O)(=O)N2CCOCC2)cc1C(=O)NC1CCSc2ccccc21 (stereo not given) | 27.2%
32 | CN1N=C(C(=O)N2CCc3c([nH]c4ccccc34)C2c2ccccc2Cl)CCC1=O (stereo not given) | -7%
33 | CCn1c(=O)c2sccc2n2c(CCCC(=O)NCCc3ccc(S(N)(=O)=O)cc3)nnc12 | -3%
34 | Cc1ccccc1-c1nc(CS(=O)(=O)CC(=O)N2CCOCC2)c(C)o1 | -6%
35 | CNC(=O)COC(=O)c1ccccc1C(=O)c1ccc(Cl)c([N+](=O)[O-])c1 | -7.4%
36 | COCCn1c(=N)c(S(=O)(=O)c2ccc(F)cc2)cc2c(=O)n3cccc(C)c3nc21 | -2.3%
37 | CCOc1ccc(C(=O)NCC(=O)OCC(=O)N2CCCCC2)cc1 | -18.2%
38 | CCC1CCCCN1CCCNC(=O)c1csc2c1CCCCC2 (stereo not given) | -8.9%
39 | O=C(NCc1ccco1)C(c1cccs1)N(Cc1ccccc1)C(=O)Cn1nnc2ccccc21 (stereo not given) | 9.5%
40 | Cc1ccc(NC(=O)c2cc(N3C(=O)C=CC3=O)ccc2N2CCOCC2)cc1Cl | -45.3%

Row | SMILES | inhibition
41 | CN(c1ccccc1)S(=O)(=O)c1ccc(NC(=O)c2nc(S(C)(=O)=O)ncc2Cl)cc1 | 35.2%
42 | Cc1ccccc1C(=O)NC1CC2CCCC(C1)N2Cc1ccccc1 (stereo not given) | -8.6% [at 20 µM]
43 | CN(Cc1ccccc1)c1ccc(C(CC(N)=O)NC(=O)c2ccccc2)cc1[N+](=O)[O-] (stereo not given) | -1.2% [at 20 µM]
44 | CCOC(=O)c1cc2c(ccc3ccccc32)oc1=O | -26.8% [at 20 µM]
45 | CN1CCC(N(C)S(=O)(=O)c2ccc(F)cc2F)CC1 | -33.5%
46 | NNC(=O)c1cc(-c2cccs2)nc2ccccc12 | 40.8%
47 | CCN1C(=O)c2ccccc2S(=O)(=O)c2ccc(C(=O)N3CCOCC3)cc21 | 16.4%
48 | CCOc1ccc(-c2nc(C#N)c(NCC3CCCO3)o2)cc1 (stereo not given) | 10.1%
49 | O=C(c1cccs1)N(C(=O)c1cccs1)c1ccc(Br)cn1 | -21.5%
50 | CN1/C(=C\C=O)C(C)(C)c2ccccc21 | -23.9%
51 | O=C(N/N=C(\c1ccccc1)c1cccnc1)c1cc(O)ccc1O | -0.3%
52 | CC1(C)CC(=O)CC(=Nc2ccc3[nH]c(=O)[nH]c3c2)C1 | 17.9%
53 | COc1ccccc1N=Nc1ccc(O)c2ncccc12 | -19.2%
54 | COc1ccc(C(=O)Nc2ccccc2C(=O)N/N=C/c2ccncc2)cc1OC | -18.4%
55 | Cc1cc(C(c2ccc(C)o2)c2ccc(C)o2)c(O)c([N+](=O)[O-])c1 | -22.8%
56 | O=C(CCN1C(=O)[C@@H]2Cc3ccccc3CN2C1=O)N[C@H](Cc1ccccc1)C(=O)O | -10% [at 20 µM]
57 | Oc1csc(Cc2nc(-c3ccc4ccccc4c3)cs2)n1 | 22.5%
58 | Cc1cccc(CSc2ccc3nnc(-c4ccccn4)n3n2)c1 | 8.5%
59 | CC(C)CNS(=O)(=O)c1ccc(CCC(=O)N2CCC(C(N)=O)CC2)cc1 | -7.7%
60 | CN(C)c1cc(Nc2ccc(O)cc2)c([N+](=O)[O-])c2nonc12 | 40.9%
